Data on 17 molecules can be found in PubChem BioAssay (EPA / NIEHS).

Assay [1] addresses Estrogen receptor (Homo sapiens) (UniProt P03372). The assay can be described thus: CCTE_Deisenroth_AIME_384WELL_LUC_Active: CCTE's 384-well Estrogen Receptor Transactivation Assay with AIME metabolic competence (ERTA luciferase; metabolism positive), Deisenroth Lab (AID 2284030; active = hit-call score of the fitted dose curve at least 0.9, where 1 is the maximum). The essentials:
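Estrogenic luciferase signal in VM7Luc4E2 cells is measured at 24 hour, after chemicals have been preconditioned 2 hours with PB/BNF-induced rat hepatic S9 in alginate. Gain of signal is fitted relative to 17beta-estradiol, across 0.002 - 200 uM.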

Assay [2] in a line: CCTE_Harrill_HTTr_Viability_MCF7: CCTE's 6-hour Cell Viability Assessment for the High-Throughput Transcriptomics (HTTr) Platform, in MCF-7 cells cultured in DMEM + 10% fetal bovine serum, Harrill Lab (AID 2284010). The essentials:
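PI exclusion, high-content imaging; 8-pt dilution series, 6 h exposure; bidirectional fit vs DMSO (neg. ctrl/baseline); gain of signal = loss of membrane integrity.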

The nature of assay [3]: CCTE_Harrill_HTTr_Apoptosis_MCF7: CCTE's 6-hour Apoptosis Assessment for the High-Throughput Transcriptomics (HTTr) Platform, in MCF-7 cells cultured in DMEM + 10% fetal bovine serum, Harrill Lab (AID 2284011). The method, boiled down:
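Apoptosis in MCF-7 cells grown in DMEM with 10% fetal bovine serum was scored after a six hour exposure by high content imaging of caspase-3/7 activation (CellEvent Caspase 3/7 Green), with DMSO serving as negative control and baseline.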

The nature of assay [4]: CCTE_Harrill_HTTr_CellCount_MCF7: CCTE's Cell Proliferation Assessment for the High-Throughput Transcriptomics (HTTr) Platform, Harrill Lab (AID 2284012; active = hit-call score of the fitted dose curve at least 0.9, where 1 is the maximum;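 also: count of Hoechst-stained nuclei per well by high-content imaging in MCF-7 cells; cells exposed to compound for six hours; intended direction is loss of nuclei count meaning fewer cells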). The method, boiled down: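 Readout: Hoechst nuclear count by high-content imaging. MCF-7, 8-point dilution series, 6 h exposure. Bidirectional fit vs DMSO baseline.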
Assay [5] is described as follows: CCTE_Shafer_MEA_acute_burst_number: CCTE's Neural Acute Assay for Single-Electrode Bursts, Shafer Lab (AID 2284013). The method, boiled down: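 Percent change in single-electrode burst number per well, from 40-min recordings taken before and after adding compound (0.03-40 uM) to primary rat cortical neurons on MEA plates at DIV 13 or 15, 37 C.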
The nature of assay [6]: CCTE_Shafer_MEA_acute_burst_duration_mean: CCTE's Neural Acute Assay for Mean Burst Duration, Shafer Lab (AID 2284014).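 Also: hits are decreases in mean burst duration relative to DMSO controls.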 The essentials:
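Rat cortical cultures, DIV 13/15; 40 min baseline, then 40 min with compound (0.03-40 uM), 37 C. Spikes: 300-5000 Hz band-pass, 8x rms threshold. Read-out: % change in mean single-electrode burst duration, DMSO-referenced, loss direction.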

Assay [7] is described as follows: CCTE_Shafer_MEA_acute_per_burst_spike_number_mean: CCTE's Neural Acute Assay for Average Number of Spikes Per Burst, Shafer Lab (AID 2284015).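 Also: hits are decreases in mean spikes per burst versus baseline.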 The method, boiled down:
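We recorded spontaneous network firing of rat cortical neurons for 40 min before and 40 min during exposure to compound at 0.03-40 uM, at 37 C. Spikes were detected adaptively at 8x rms noise, and the change in average spikes per burst was fitted against DMSO.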

Assay [8] is described as follows: CCTE_Shafer_MEA_acute_interburst_interval_mean: CCTE's Neural Acute Assay for Mean Interburst Interval, Shafer Lab (AID 2284016).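 Also: percent change of mean interburst interval versus each well's own pre-dose baseline; curves fitted for decrease in interburst interval relative to DMSO.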 The essentials: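 MEA recording of spontaneous network bursting in primary rat cortical cultures; mean interburst interval was compared before and after a 40-min compound exposure (0.03-40 uM) and expressed as percent change, relative to DMSO.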

Assay [9] can be described thus: CCTE_Shafer_MEA_acute_burst_percentage_mean: CCTE's Neural Acute Assay for Percentage of Spikes in a Burst, Shafer Lab (AID 2284017).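 As to AC50: curve fitted for loss of signal so potency reflects decreased burst percentage.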 The essentials:
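Compounds were tested at 0.03-40 uM on primary rat cortical neuron networks grown over microelectrodes, with at least three wells per compound. Spontaneous firing was recorded for 40 min before and 40 min after dosing, and the change in burst percentage was computed per well.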

Assay [10] in a line: CCTE_Shafer_MEA_acute_burst_percentage_std: CCTE's Neural Acute Assay for Standard Deviation of Burst Percentage, Shafer Lab (AID 2284018).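 Also: fitted in the negative direction so actives lower burst percentage SD.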 The method, boiled down: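 Rat primary cortical neurons on 48-well MEAs, DIV 13 or 15, 37 C. 40-min baseline then 40-min recording with compound (0.03-40 uM); well-level SD of per-electrode burst spike percentage, expressed as percent change from baseline.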

Assay [11] can be described thus: CCTE_Shafer_MEA_acute_per_network_burst_spike_number_mean: CCTE's Neural Acute Assay for Average Number of Spikes in a Network Burst, Shafer Lab (AID 2284019).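 As to AC50: curve fitted for loss of signal so actives reduce spikes per network burst.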 The method, boiled down:
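Rat cortical cultures, DIV 13/15; spike threshold 8x rms noise, 300-5000 Hz band-pass, 12.5 kHz sampling; wells need >/= 10 active electrodes. Compound 0.03-40 uM, 40 min, 37 C; % change vs own baseline, DMSO negative control.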

The nature of assay [12]: CCTE_Shafer_MEA_acute_per_network_burst_spike_number_std: CCTE's Neural Acute Assay for Standard Deviation of Number of Spikes in a Network Burst, Shafer Lab (AID 2284020).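 Also: fitted for decrease in spike-number SD versus DMSO so actives lower it.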 The method, boiled down: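 Rat cortical cultures, DIV 13/15, 37 C; 20-min stabilisation, 40-min baseline, compound 0.03-40 uM, 40-min re-record. Spikes detected at 8x rms noise (300-5000 Hz band-pass). Readout: % change from baseline in per-burst spike-number SD.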

Assay [13] can be described thus: CCTE_Shafer_MEA_acute_per_network_burst_electrodes_number_mean: CCTE's Neural Acute Assay for Mean Number of Electrodes in a Network Burst, Shafer Lab (AID 2284021).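 Also: curves fitted for decreases only so hits reduce electrodes per burst.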 The essentials:
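Percent change from baseline in average electrode count per network burst, rat cortical cultures on 48-well MEAs; 40-min recordings each side of exposure, DIV 13 or 15; threshold 8x rms noise; DMSO as negative control.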

Assay [14] is described as follows: CCTE_Shafer_MEA_acute_network_burst_percentage: CCTE's Neural Acute Assay for Percentage of Network Bursts, Shafer Lab (AID 2284022).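 Also: curves fitted for loss so actives lower network burst percentage.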 The essentials:
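On DIV 13 or 15, at least three wells of rat cortical neurons per compound are dosed at 0.03-40 uM. Spontaneous firing is detected at 8x rms noise for 40 min before and after dosing at 37 C. The percent change in network-burst spike share is reported.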

The nature of assay [15]: CCTE_Shafer_MEA_acute_cross_correlation_area: CCTE's Neural Acute Assay for Area of Cross Correlation, Shafer Lab (AID 2284024).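 Also: area under pooled inter-electrode spike cross-correlation near zero lag as percent change from own baseline; curves fitted for loss of cross-correlation area so actives lower synchrony.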 The method, boiled down: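 Extracellular recordings from cultured rat cortical neurons measure network synchrony as cross-correlation area; each well's post-compound value (0.03-40 uM, 40 min) is compared with its own 40 min baseline to give percent change.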

Assay [16] can be described thus: CCTE_Shafer_MEA_acute_synchrony_index: CCTE's Neural Acute Assay for Synchrony, Shafer Lab (AID 2284027).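 Also: network synchrony index of spontaneous spiking in primary rat cortical neurons on MEAs; fitted for loss of signal so actives lower synchrony relative to DMSO.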 The method, boiled down:
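Rat cortical cultures, DIV 13/15; spikes detected at 8x rms noise, 300-5000 Hz band-pass. Compound 0.03-40 uM, ≥3 wells; 40-min pre- and post-exposure recordings, 37 C. Readout: % change in synchrony index; loss-of-signal fit vs DMSO.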

Assay [17] can be described thus: CCTE_Deisenroth_AIME_96WELL_CTox_Active: Cytotoxicity Assessment (CTOX) in CCTE's 96-well Estrogen Receptor Transactivation Assay with AIME metabolic competence (metabolism positive), Deisenroth Lab (AID 2284028; active = hit-call score of the fitted dose curve at least 0.9, where 1 is the maximum). The essentials: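 Cytotoxicity in VM7Luc4E2 breast cells after 24 h exposure to medium from a 2 h metabolic pre-incubation with induced rat hepatic S9 in alginate microspheres; fluorescent live-cell protease readout, 10-point series 0.002–200 uM, n=4.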

The nature of assay [18]: CCTE_Deisenroth_AIME_96WELL_CTox_Inactive: Cytotoxicity Assessment (CTOX) in CCTE's 96-well Estrogen Receptor Transactivation Assay without AIME metabolic competence (metabolism negative), Deisenroth Lab (AID 2284029; active = hit-call score of the fitted dose curve at least 0.9, where 1 is the maximum). The method, boiled down: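 Cytotoxicity in VM7Luc4E2 breast cells was scored as loss of fluorescent signal from a live-cell protease substrate 24 h after exposure, using bidirectional curve fitting. Test media came from a 2 h metabolism-negative pre-incubation (alginate-water, no hepatic S9) of compounds at 0.002-200 uM, with at least four replicates.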

The AC50 is the midpoint of the concentration-response curve, whichever way the signal moves.

Results filed as inconclusive are left out. Active and inactive are the calls of the source. The calls were made as follows, unless noted: active = hit-call score of the fitted dose curve at least 0.9, where 1 is the maximum; inactive = score below 0.9.

Chain of Estrogen receptor (Homo sapiens) (P03372 whole entry, looked up): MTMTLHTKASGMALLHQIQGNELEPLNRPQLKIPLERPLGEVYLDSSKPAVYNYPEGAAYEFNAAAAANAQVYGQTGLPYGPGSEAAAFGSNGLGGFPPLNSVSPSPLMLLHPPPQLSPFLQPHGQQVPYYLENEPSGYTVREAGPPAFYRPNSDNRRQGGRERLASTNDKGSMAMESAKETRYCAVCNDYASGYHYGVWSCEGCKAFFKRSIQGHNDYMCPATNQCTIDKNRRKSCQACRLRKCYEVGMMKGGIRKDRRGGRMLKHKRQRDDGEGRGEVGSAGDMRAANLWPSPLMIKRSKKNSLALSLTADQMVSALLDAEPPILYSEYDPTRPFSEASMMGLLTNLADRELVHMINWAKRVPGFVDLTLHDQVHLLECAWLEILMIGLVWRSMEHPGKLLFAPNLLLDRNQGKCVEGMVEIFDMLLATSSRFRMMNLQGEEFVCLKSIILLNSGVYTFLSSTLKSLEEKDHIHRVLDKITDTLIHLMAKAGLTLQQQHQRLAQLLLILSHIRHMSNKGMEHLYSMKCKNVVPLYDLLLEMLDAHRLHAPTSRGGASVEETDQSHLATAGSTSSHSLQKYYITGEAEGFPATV

For the molecule `CCCCCCC(=O)OCC`, the molecule was classed as inactive in assay [1].
As for `O=c1[nH]cc(F)c(=O)[nH]1`, the result in assay [2], in [3], in [4] and in assay [1] was inactive.
For `CC(=O)C(C)=CC1C(C)=CCCC1(C)C` (stereo unspecified), the result in assay [2], in assay [3], in assay [5], in assay [6], in assay [7] and in [8] was inactive. Also, the result in [10], in [11], in assay [12], in [13], in assay [14] and in assay [15] was inactive. Also, the AC50 in assay [9] and in assay [16] was 20 µM (active) throughout.
As to `CC(=O)Oc1ccccc1C(=O)O`, the outcome in assay [2], in assay [3], in [5], in assay [6], in [7] and in [8] was inactive. Also, the result in [9], in [10], in assay [11], in [12], in [13] and in assay [14] was inactive. Besides, the molecule was classed as inactive in [15], in assay [16] and in assay [1].
Regarding `CCCCOC(=O)CCCCCCCCC(=O)OCCCC`, the outcome in assay [2], in assay [3] and in [1] was inactive.
Turning to `COCCOCCOC`, the result in assay [2], in assay [3], in assay [4] and in assay [1] was inactive.
`CC1=C(/C=C/C(C)=C/C=C/C(C)=C/CO)C(C)(C)CCC1`: the result in assay [2], in assay [3], in [4] and in assay [1] was inactive.
`Cc1cc(=O)[nH]c(=S)[nH]1`: the outcome in [2], in [3], in assay [4] and in assay [1] was inactive.
As to `COc1cccc2c1C(=O)c1c(O)c3c(c(O)c1C2=O)C[C@@](O)(C(=O)CO)C[C@@H]3O[C@H]1C[C@H](N)[C@H](O)[C@H](C)O1`, the half-maximal activity concentration (AC50) in [2] was 37.5 µM (active); in assay [3], 90.8 µM (active); in assay [17], 51.6 µM (active); in assay [18] it was 68.2 µM (active).
For `CCOC(=O)C(C)(C)Oc1ccc(Cl)cc1`, the outcome in assay [2], in assay [3], in [5], in assay [6], in assay [7] and in assay [8] was inactive. For the same molecule, the result in assay [9], in [10], in assay [11], in [12], in [13] and in [14] was inactive. Further, the molecule was classed as inactive in assay [15] and in assay [16].
For the molecule `CCOc1ccc2c(c1)C(C)=CC(C)(C)N2`, the result in assay [2] and in assay [3] was inactive. Besides, the AC50 in assay [1] was 34.5 µM (active).
In the case of `CCCCCCCCCCCCCCCCCC(=O)O`, the outcome in assay [2], in [3], in [5], in [6], in assay [7] and in [8] was inactive. Further, the molecule was called inactive in assay [9], in assay [10], in assay [11], in assay [12], in [14] and in [15]. Also, the result in [16] and in [1] was inactive.
As to `NCCO`, the outcome in assay [2], in assay [3], in assay [4] and in assay [1] was inactive.
On to `Nc1nc(N)c2nc(CNc3ccc(C(=O)N[C@@H](CCC(=O)O)C(=O)O)cc3)cnc2n1`, for which the molecule was classed as inactive in [5], in assay [6], in [7], in [8], in [9] and in assay [10]. In addition, the call in [11], in assay [12], in assay [13], in assay [14], in assay [15] and in assay [16] was inactive.
Regarding `CC(C)(C)c1cc(O)c(C(C)(C)C)cc1O`, the outcome in [2], in [3], in assay [5], in assay [7], in assay [9] and in [10] was inactive. Moreover, the molecule was classed as inactive in assay [13], in [14] and in assay [16]. For the same molecule, the AC50 in assay [6] is 29.4 µM (active); in [8], 31.4 µM (active); in assay [11], 4.33 µM (active); in assay [12], 30.7 µM (active).
For the molecule `CC1(C)NC(=O)NC1=O`, the result in assay [2], in assay [3], in [4] and in assay [1] was inactive.
As for `CCNc1cccc(C)c1`, the outcome in assay [2], in assay [3], in assay [4] and in [1] was inactive.
